GLP-1R agonist: agonists of human GLP-1 receptor; P43220; HEK293 GLP-1R CRE-luciferase, luminescence, 4-6 h; cells express a hypersensitive GLP-1R form; Potency, µM (highest dose often 45.6 µM), for the others: at the top dose activation, most hits filed as activators; 380,000 compounds, 0.007% hits; also: potency is read from the fitted curve at half-maximal effect; % of control where 0% means no effect
Target sequence (P43220 whole entry, looked up): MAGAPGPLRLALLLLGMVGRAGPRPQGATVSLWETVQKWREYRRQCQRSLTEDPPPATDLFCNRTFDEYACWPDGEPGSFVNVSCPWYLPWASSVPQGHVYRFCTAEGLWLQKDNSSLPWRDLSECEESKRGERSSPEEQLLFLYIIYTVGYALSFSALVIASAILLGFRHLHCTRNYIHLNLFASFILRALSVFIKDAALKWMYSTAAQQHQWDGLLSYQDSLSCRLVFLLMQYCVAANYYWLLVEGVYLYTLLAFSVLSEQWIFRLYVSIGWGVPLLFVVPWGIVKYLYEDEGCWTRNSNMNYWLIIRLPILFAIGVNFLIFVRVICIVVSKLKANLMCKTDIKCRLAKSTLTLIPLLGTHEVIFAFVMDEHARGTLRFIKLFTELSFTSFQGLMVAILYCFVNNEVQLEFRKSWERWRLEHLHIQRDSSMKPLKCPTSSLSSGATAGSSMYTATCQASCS
GLP1R inv ag: GLP-1 receptor (human) inverse agonism; P43220; HEK293 GLP-1R CRE-luciferase, luminescence, 24 h; GLP-1R form is constitutively active; Potency, µM (doses to about 38.3 µM), without a hit: at the top dose activity change, negative = inhibition, most hits filed as inhibitors; 410,000 compounds, 1.6% hits; also: potency is read from the fitted curve at half-maximal effect; % is scaled to controls: 0 for no effect and ±100 for the full control effect; nearly all actives have a fitted effect of over 55% in size
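Constitutively active GLP-1R drives a cAMP-responsive luciferase in stably transfected HEK293 cells; test compounds are added after overnight (12 h) attachment and left 24 hr, and signal loss in luminescence marks inhibition.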
PTHR1 agonist: activates the human parathyroid hormone receptor PTHR1 | HEK293 GP2 PTHR1 cells, GloSensor cAMP luminescence, 1 h | 410,000 compounds, 0.075% hits | Potency, µM (doses to about 115 µM), for inactives: at the top dose activation, usual class: activators; also: potency is read from the fitted curve at half-maximal effect; nearly all actives have a fitted effect of over 55% in size
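HEK-293-derived GP2 cells expressing PTHR1 and a GloSensor cAMP reporter, 3,000/well, plated overnight, given luciferin plus IBMX (each 0.5 mM as added) for 1 h at 37 °C, then compound for 1 h at 37 °C. Luminescence was read after 15 min at room temperature.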
GLP1R cytotox: cytotoxicity in counter-screen for GLP-1R inverse agonists | AID 624418 | Potency, µM (titrated, usually from 38.3 µM), for inactives: at the highest dose activity change, negative = inhibition, usual class: inhibitors | 410,000 compounds, 0.13% hits | HEK293 cAMP-luciferase reporter cells, luminescence, 24 h;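 also: loss of luciferase light is scored as toxicity; potency is read from the fitted curve at half-maximal effect; % is scaled to controls: 0 for no effect and ±100 for the full control effect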
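MLSMR compounds, 24 hr on cells at 37 deg C/5% CO2; luminescence after luciferase reagent (12 min RT). Inhibition counted as the undesired cytotoxic outcome.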
IDH1 R132H inh: human IDH1 R132H inhibition | O75874 | IDH1-R132H enzyme, NADPH consumption, diaphorase/resazurin fluorescence | Potency, µM (highest dose often 76.6 µM), for inactives: at the top dose activity change, negative = inhibition, most hits filed as inhibitors | 390,000 compounds, 0.093% hits | AID 602179; also: potency is read from the fitted curve at half-maximal effect; % is scaled to controls: 0 for no effect and ±100 for the full control effect; nearly all actives have a fitted effect of over 65% in size
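IDH1-R132H (0.5 ug/mL dispensed) in pH 7.5 Tris buffer was preincubated 30 min with compound, then given a substrate mix of 0.016 mM NADPH and 2 mM alpha-KG for 80 min at room temperature; remaining NADPH was read by diaphorase/resazurin fluorescence.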
LDHA inh: LDHA (human) enzyme inhibition; purified LDHA, NADH/diaphorase-resazurin fluorescence; hits give low values; activity change, % (values are at about 110 or 230 µM); 480,000 compounds, 0.15% hits; P00338; in the data active = activity change below about -30%; inconclusive = mostly about -25% to -30%;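 also: plate controls were DMSO wells for no effect and wells without enzyme for full effect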
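Enzyme activity of human lactate dehydrogenase 5 (2 nM; 0.06 mM NADH, 0.2 mM pyruvate, 5 min, RT) is measured via a resazurin/diaphorase fluorescence readout of residual NADH.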
An asterisk follows results filed as active; i = inactive; ? = inconclusive; . = not tested or not shown; ! = not confirmed by another sample; [ ] = dose if it differs, or a comment. The list is not random: actives were taken first. Their share in the collection is about 1.7%. Unless noted, calls follow the shape of the dose curve; as a rule, active = well fitted curve in the direction sought with a large enough effect; inconclusive = small, poorly fitted or top-dose-only effect, or another doubt; inactive = no such curve, though single readings can be large; an effect the other way counts as inactive or inconclusive.

SMILES	GLP-1R agonist	GLP1R inv ag	PTHR1 agonist	GLP1R cytotox	IDH1 R132H inh	LDHA inh
CC(=O)Nc1ccc(S[C@@H](CCN2CC[C@H](C(C)(C)C)CCC2=O)c2ccccc2)cc1	1%	?	-13%	-4%	-10%	1
CCCn1nc(NS(=O)(=O)c2cccc3nonc23)c2cc3cc(C)ccc3nc21	13%	12%	-11%	-3%	-5%	-6
O=C(O)c1ccc(NS(=O)(=O)c2ccc(Cl)c(C(=O)Nc3ccccc3)c2)cc1	10%	6%	-1%	3%	-2%	-5
CCCN(CCC)CC(=O)Nc1sc2c(c1C(=O)Nc1ccc(OC)cc1)CCC2	.	.	.	.	.	-2
CC(C)C(=O)Nc1cccc(COc2ccc(CN(CCc3ccccc3)C(=O)OC(C)(C)C)cc2)c1	-1%	6.3µM*	-30%	13%	11%	1
CCCCCOc1ccc(Br)cc1CSC(=N)N	-5%	?	-46%	10µM*	-1%	-7
Cc1ccc2c(c1)C1CN(C)CCC1N2C(=S)NC(=O)c1ccc(Br)cc1 (stereo unspecified)	0%	11µM*	-46%	?	-3%	-15
O=C(NC1=NCCS1)c1ccc2nccnc2c1	.	.	.	.	.	9
O=C1CC(N(Cc2cccs2)C(=O)Nc2ccccc2)C(=O)N1c1ccc(Cl)cc1 (stereo unspecified)	-28%	8.9µM*	i	-16%	-2%	0
CSc1ccc(CNCCN2CCCC2)cc1	.	.	.	.	.	2
CC(=O)Nc1ccc(NC(C)C(=O)Nc2ccc(Cl)cn2)cc1 (stereo unspecified)	.	.	.	.	.	-6
CC(=O)NC12CC3CC(C1)CC(C(=O)NCCCC1CCCC1)(C3)C2	.	.	.	.	.	-5
CC(C)Cn1c(N)c(C(=O)COC(=O)CC23CC4CC(CC(C4)C2)C3)c(=O)n(C)c1=O	-22%	2.8µM*	-20%[57.5 µM]	-18%	7%	-2
NC(=O)CNS(=O)(=O)c1ccc(C(=O)O)cc1	.	.	.	.	.	-6
CCNC(=O)NC(=O)C(C)N(C)Cc1ccc(F)cc1 (stereo unspecified)	.	.	.	.	.	-7
O=C(NCc1nnc(SCc2ccc(F)cc2)n1-c1ccc(F)cc1)C12CC3CC(CC(C3)C1)C2	2%	7.1µM*	i	?	2%	-1
COC(=O)c1ccc(COc2ccc(/C=C(/CC(=O)O)c3nc4ccccc4s3)cc2)cc1	.	.	.	.	.	-1
O=C(c1ccc2c(=O)n3c(nc2c1)CCCCC3)N1CCN(c2ccc(Cl)cc2)CC1	-4%	7.1µM*	-8%	10%	13%	3
O/N=C1\CCCOc2ccc(Br)cc21	.	.	.	.	.	-6
CCOc1ccc(CN(C)C(=O)Cn2c(=O)c3c(ncn3CC)n(Cc3ccccc3)c2=O)cc1	.	.	.	.	.	-5
Cc1cc(C)c(S(=O)(=O)NCC(c2ccc(N(C)C)cc2)N2CCc3ccccc32)c(C)c1 (stereo unspecified)	.	2µM*	-12%	0%	14%	0
Cc1ccccc1Cn1c(=O)c2c(nc3n2CCCN3Cc2ccccc2)n(C)c1=O	6%	3.2µM*	-92%[57.5 µM]	15%	-3%	1
CCOC(=O)c1c(NC(=O)CSc2nnc(-c3c[nH]c4ccccc34)n2CCOC)sc2c1CCCC2	-1%	11µM*	i	-13%	4%	-2
CCc1ccc(-c2cc(C)no2)cc1S(=O)(=O)N1CCN(c2cccc(C)c2C)CC1	2%	7.9µM*	i	-10%	-12%	-3
Cc1cccc(Nc2nc(N3CCCCC3)nc(N3CCCCC3)n2)c1	3%	?	i	0%	6%	0
SMILES	GLP-1R agonist	GLP1R inv ag	PTHR1 agonist	GLP1R cytotox	IDH1 R132H inh	LDHA inh
O=C(Cc1ccsc1)NCC12CC3CC(CC(C3)C1)C2	.	.	.	.	.	6
C=CCC[C@@H](Cc1ccc(F)cc1)C(=O)OC[C@H](Cc1c[nH]c2ccccc12)NC(=O)[C@H](CC=C)CC(=O)N(CCO)Cc1ccccc1	-1%	10µM*	i	?	4%	-1
CC1=C(C(=O)N(C(C)C)C(C)C)CC(CC(=O)NC2CCCC2)C(=O)N1Cc1ccccc1 (stereo unspecified)	1%	1%	-13%	1%	9%	-11
CCC(O)(CC)C(=O)N(Nc1ccc(C)cc1)c1ccc(C)cc1	8%	8.9µM*	-29%	-1%	8%	-3
Cc1cc(C)cc(NC(=O)NCc2c(-c3ccccc3)noc2C)c1	10%	4%	-5%	-6%	-3%	-10
COc1ccc(-c2noc(CSc3nnc(C)n3-c3ccccc3)n2)c(OC)c1	.	.	.	.	.	2
CC(C)N(C)S(=O)(=O)N(C)CC1COc2ccccc2O1 (stereo unspecified)	.	.	.	.	.	-32*
CCOC(=O)C1(CC2CCCCO2)CCN(Cc2nccn2-c2ccc(OC)cc2)CC1 (stereo unspecified)	23%	-22%	i	?	-6%	-4
Cc1ccc(C(C)C)c(OCC(O)CN2CCc3ccccc3C2)c1 (stereo unspecified)	-2%	?	i	?	2%	1
COc1ccc(O)c(/C=N/NC(=S)NCCc2ccccc2)c1	23%	2.2µM*	-16%	6%	5%	-5
Cc1cccc(C)c1OCC(O)Cn1c(C)cc(=O)n2ncnc12 (stereo unspecified)	.	.	.	.	.	-13
CCc1c(C#N)c(SCc2c(C)noc2C)nc2c1C(=O)CC(C)(C)C2	3%	8.9µM*	-51%	7%	1%	2
O=C(CC1S/C(=N/N=C2CCCCCC2)NC1=O)Nc1ccccc1F (stereo unspecified)	0%	6%	-6%	?	-1%	-2
CN1CCN(CCOCCOc2ccc(Br)cc2Cl)CC1	4%	?	-20%	-5%	-8%	-38*
CCCCN1C(=O)N(CCc2ccc(F)cc2)S(=O)(=O)c2cc(C(F)(F)F)ccc21	4%	10µM*	-33%	4%	-5%	-2
O=C(NCC(c1ccccc1)c1c[nH]c2ccccc12)c1cc[n+]([O-])cc1 (stereo unspecified)	.	.	.	.	.	-6
CC1CCCCN1C(=S)NC(=O)c1ccccc1 (stereo unspecified)	4%	?	5%	11µM*	1%	-6
CN(CCCNC(=O)CSc1cc(=O)n(C)c2cc(Cl)ccc12)Cc1ccccc1	21%	7.9µM*	i	-16%	0%	-6
Cc1ccc(NC(=O)CN2CC(C)SC2=NC2CCCCC2)cc1 (stereo unspecified)	8%	11µM*	?	?	-7%	-8
CCN(CC)C(=O)c1ccc2nc(-c3ccccc3)c(-c3ccccc3)nc2c1	2%	5µM*	-15%	6%	-4%	-3
COc1ccc(-c2nnc(NC(=O)c3ccccc3C)o2)cc1	-3%	10µM*	-11%	?	5%	6
Cc1ccc(-n2ncc3c(NCCCOC(C)C)ncnc32)c(C)c1	1%	2.5µM*	-15%[57.5 µM]	13%	-1%	-6
CNCc1cc(Br)c(OCC(=O)Nc2ccccc2OC)c(OC)c1	25%	?	-1%	8%	16%	-9
